# In ChEMBL document CHEMBL1961873, “Compounds: GSK PKIS; Assays: Nanosyn kinase panel” (2012):
# Values joined by “and” are separate entries in the source; they are usually repeats but may differ in a detail not shown here. Equal values may be shown once.
# Molecular target: Fibroblast growth factor receptor 2 (Homo sapiens) (UniProt P21802);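 also: reported figure is a mean percent inhibition of FGFR2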
# Conditions: at 1 µM
# Chain of Fibroblast growth factor receptor 2 (Homo sapiens) (P21802 22-821 limits assumed): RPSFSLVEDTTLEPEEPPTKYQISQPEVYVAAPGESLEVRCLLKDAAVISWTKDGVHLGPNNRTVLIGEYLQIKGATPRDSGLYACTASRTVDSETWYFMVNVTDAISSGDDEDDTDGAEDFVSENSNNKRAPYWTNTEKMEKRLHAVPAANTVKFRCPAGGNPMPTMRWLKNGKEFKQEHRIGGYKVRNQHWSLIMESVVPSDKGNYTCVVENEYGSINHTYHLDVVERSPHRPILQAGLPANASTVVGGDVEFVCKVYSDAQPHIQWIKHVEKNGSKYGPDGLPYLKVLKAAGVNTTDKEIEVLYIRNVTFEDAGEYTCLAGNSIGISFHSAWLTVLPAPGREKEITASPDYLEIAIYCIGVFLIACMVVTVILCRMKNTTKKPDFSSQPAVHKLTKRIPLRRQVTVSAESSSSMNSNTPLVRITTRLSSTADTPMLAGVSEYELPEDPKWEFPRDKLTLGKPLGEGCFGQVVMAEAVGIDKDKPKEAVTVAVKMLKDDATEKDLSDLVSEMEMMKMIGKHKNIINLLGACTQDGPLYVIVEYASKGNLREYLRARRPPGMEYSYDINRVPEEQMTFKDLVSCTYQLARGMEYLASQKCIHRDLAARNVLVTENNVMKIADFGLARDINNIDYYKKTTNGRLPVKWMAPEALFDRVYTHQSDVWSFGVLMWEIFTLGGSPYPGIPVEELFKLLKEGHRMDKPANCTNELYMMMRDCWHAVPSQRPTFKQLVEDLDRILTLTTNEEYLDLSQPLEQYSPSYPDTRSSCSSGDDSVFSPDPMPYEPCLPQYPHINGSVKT
row,Compound,inhibition
1,CC1=C(C(=O)Nc2ccc3[nH]nc(C)c3c2)C(c2ccc(C(F)(F)F)cc2)CC(=O)N1 (configuration not stated),13.4%
2,COc1cc(N2CCN(C(C)C)CC2)ccc1Nc1nc(Nc2cccc3ncccc23)c2cc[nH]c2n1,1.97%
3,COc1cc(Nc2ncc(-c3ccccc3)o2)cc(OC)c1,11.7%
4,COc1cccc(Nc2nccc(-c3cnn4ncccc34)n2)c1,16.6%
5,O=C(Nc1n[nH]c2nnc(-c3cccnc3)cc12)C1CC1,-0.69%
6,CN1CCN(Cc2ccc(-c3cc4ncnc(Nc5ccc(OCc6cccc(F)c6)c(Cl)c5)c4s3)o2)CC1,4.91% and 4.73%
7,CCCNc1cccc(-n2ncc3c(N/N=C/c4ccncc4)ncnc32)c1,19.4%
8,CS(=O)(=O)Nc1ccc(-c2ccc3c(NC(=O)C4CC4)n[nH]c3c2)cc1,8.17%
9,COc1cccc(-n2ncc3c(N/N=C/c4ccc(C(=O)NCCN(C)C)cc4)ncnc32)c1,10.7%
10,O=C(O[C@H]1CN[C@H](C#Cc2cc3ncnc(Nc4ccc(OCc5cccc(F)c5)c(Cl)c4)c3s2)C1)N1CCOCC1,4.24%
11,O=C(O[C@H]1CN[C@H](C#Cc2cc3ncnc(Nc4ccc5c(cnn5Cc5ccccc5)c4)c3s2)C1)N1CCOCC1,-0.52%
12,CCn1c(-c2nonc2N)nc2cncc(C(=O)NCCNC)c21,5.33%
13,O=C(O[C@H]1CN[C@H](C#Cc2cc3ncnc(Nc4ccc5c(ccn5Cc5cc(F)ccc5F)c4)c3s2)C1)N1CCOCC1,4.22%
14,c1ccc(-c2n[nH]cc2-c2ccnc(-c3ccc(OCCn4ccnc4)cc3)c2)nc1,2.51%
15,COc1cc2c(cc1Nc1nc(Nc3cccc(F)c3C(N)=O)c3cc[nH]c3n1)N(C(=O)CN1CCN(C(C)C)CC1)CC2,0.93%
16,CNC(=O)c1cncc(/C=C/c2ccccc2C)c1,4.95%

row,Compound,inhibition
1,N#Cc1cccc(Nc2ncc(-c3ccccc3)o2)c1,7.1%
2,CCN1CCC(C(=O)Nc2n[nH]c3nnc(-c4cccc(F)c4F)cc23)CC1,-2.18%
3,Nc1nonc1-c1nc2cnccc2n1C1CC1,8.58% and -2.64%
4,O=C1Nc2ccccc2/C1=C1\CCc2cc(O)ccc21,31.3%
5,Fc1ccc(Nc2nccc(-c3c(-c4ccc(C(F)(F)F)cc4)nn4ncccc34)n2)cc1F,6.72%
6,CCS(=O)(=O)c1ccc(OC)c(Nc2ncc(-c3cccc(F)c3)o2)c1,69.8%
7,OCCCNc1nccc(-c2c(-c3ccc(F)cc3)nn3cc(C(F)(F)F)ccc23)n1,3.29%
8,CN(c1ccc(NC(=O)NCCN2CCOCC2)cc1)c1ccnc(Nc2ccc(CS(C)(=O)=O)cc2)n1,14.8%
9,Nc1nccc(-c2c(-c3ccc(F)cc3)ncn2C2CCNCC2)n1,-3.58% and 1.03%
10,CC1(C)CC(n2cnc(-c3ccc(F)cc3)c2-c2ccnc(N)n2)CC(C)(C)N1,-0.31%
11,Cn1c(-c2nonc2N)nc2cnccc21,1.91%
12,COc1ccc2ncn(-c3cc(O[C@H](C)c4ccccc4C(F)(F)F)c(C(N)=O)s3)c2c1,5.48%
13,Cc1c2ccc(N(C)c3ccnc(Nc4cccc(S(N)(=O)=O)c4)n3)cc2nn1C,69.9%
14,CNC(=O)c1ncccc1Nc1nc(Nc2cc3c(cc2OC)CCCN3C(=O)CN(C)C)nc2[nH]ccc12,6.99%
15,COC(=O)Nc1nc2cc(Oc3ccc(NC(=O)Nc4ccccc4)cc3)ccc2[nH]1,4.03%

# Molecular target: Fibroblast growth factor receptor 3 (Homo sapiens) (UniProt P22607);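 also: each value is a mean percent inhibition of FGFR3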
# Sequence (P22607 23-806 limits assumed): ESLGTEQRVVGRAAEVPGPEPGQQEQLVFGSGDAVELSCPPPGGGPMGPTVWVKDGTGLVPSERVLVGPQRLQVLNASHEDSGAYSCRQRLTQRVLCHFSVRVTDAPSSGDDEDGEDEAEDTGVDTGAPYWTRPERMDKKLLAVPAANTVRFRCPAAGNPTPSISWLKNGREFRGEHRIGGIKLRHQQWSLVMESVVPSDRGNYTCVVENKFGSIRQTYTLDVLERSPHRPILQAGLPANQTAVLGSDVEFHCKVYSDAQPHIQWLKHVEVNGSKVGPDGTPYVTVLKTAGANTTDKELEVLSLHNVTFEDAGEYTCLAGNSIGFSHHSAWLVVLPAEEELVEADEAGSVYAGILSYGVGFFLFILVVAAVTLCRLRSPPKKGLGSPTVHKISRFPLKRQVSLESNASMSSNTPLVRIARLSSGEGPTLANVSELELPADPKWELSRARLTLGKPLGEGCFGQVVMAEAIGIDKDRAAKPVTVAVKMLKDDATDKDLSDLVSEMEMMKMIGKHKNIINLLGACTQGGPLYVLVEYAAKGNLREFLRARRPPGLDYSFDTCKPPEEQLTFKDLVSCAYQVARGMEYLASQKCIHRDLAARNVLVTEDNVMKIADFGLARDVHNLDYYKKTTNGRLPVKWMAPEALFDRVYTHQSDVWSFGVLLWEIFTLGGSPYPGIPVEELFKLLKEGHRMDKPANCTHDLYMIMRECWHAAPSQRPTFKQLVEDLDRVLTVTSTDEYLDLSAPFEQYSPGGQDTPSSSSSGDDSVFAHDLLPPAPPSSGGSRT
# Conditions: at 0.1 µM
row,Compound,inhibition
1,CC1=C(C(=O)Nc2ccc3[nH]nc(C)c3c2)C(c2ccc(C(F)(F)F)cc2)CC(=O)N1 (configuration not stated),5.62%
2,COc1cc(N2CCN(C(C)C)CC2)ccc1Nc1nc(Nc2cccc3ncccc23)c2cc[nH]c2n1,0.3%
3,COc1cc(Nc2ncc(-c3ccccc3)o2)cc(OC)c1,1.91%
4,COc1cccc(Nc2nccc(-c3cnn4ncccc34)n2)c1,0.93%
5,O=C(Nc1n[nH]c2nnc(-c3cccnc3)cc12)C1CC1,0.05%
6,CN1CCN(Cc2ccc(-c3cc4ncnc(Nc5ccc(OCc6cccc(F)c6)c(Cl)c5)c4s3)o2)CC1,3.81% and 6.54%
7,CCCNc1cccc(-n2ncc3c(N/N=C/c4ccncc4)ncnc32)c1,0.74%
8,CS(=O)(=O)Nc1ccc(-c2ccc3c(NC(=O)C4CC4)n[nH]c3c2)cc1,6.11%
9,COc1cccc(-n2ncc3c(N/N=C/c4ccc(C(=O)NCCN(C)C)cc4)ncnc32)c1,6.47%
10,O=C(O[C@H]1CN[C@H](C#Cc2cc3ncnc(Nc4ccc(OCc5cccc(F)c5)c(Cl)c4)c3s2)C1)N1CCOCC1,5.89%
11,O=C(O[C@H]1CN[C@H](C#Cc2cc3ncnc(Nc4ccc5c(cnn5Cc5ccccc5)c4)c3s2)C1)N1CCOCC1,0.4%
12,CCn1c(-c2nonc2N)nc2cncc(C(=O)NCCNC)c21,2%
13,O=C(O[C@H]1CN[C@H](C#Cc2cc3ncnc(Nc4ccc5c(ccn5Cc5cc(F)ccc5F)c4)c3s2)C1)N1CCOCC1,5.33%
14,c1ccc(-c2n[nH]cc2-c2ccnc(-c3ccc(OCCn4ccnc4)cc3)c2)nc1,1.79%
15,COc1cc2c(cc1Nc1nc(Nc3cccc(F)c3C(N)=O)c3cc[nH]c3n1)N(C(=O)CN1CCN(C(C)C)CC1)CC2,7.88%
16,CNC(=O)c1cncc(/C=C/c2ccccc2C)c1,6.04%

row,Compound,inhibition
1,N#Cc1cccc(Nc2ncc(-c3ccccc3)o2)c1,2.72%
2,CCN1CCC(C(=O)Nc2n[nH]c3nnc(-c4cccc(F)c4F)cc23)CC1,-0.59%
3,Nc1nonc1-c1nc2cnccc2n1C1CC1,7.58% and 1.46%
4,O=C1Nc2ccccc2/C1=C1\CCc2cc(O)ccc21,10.3%
5,Fc1ccc(Nc2nccc(-c3c(-c4ccc(C(F)(F)F)cc4)nn4ncccc34)n2)cc1F,6.52%
6,CCS(=O)(=O)c1ccc(OC)c(Nc2ncc(-c3cccc(F)c3)o2)c1,52.9%
7,OCCCNc1nccc(-c2c(-c3ccc(F)cc3)nn3cc(C(F)(F)F)ccc23)n1,2.01%
8,CN(c1ccc(NC(=O)NCCN2CCOCC2)cc1)c1ccnc(Nc2ccc(CS(C)(=O)=O)cc2)n1,6.19%
9,Nc1nccc(-c2c(-c3ccc(F)cc3)ncn2C2CCNCC2)n1,-3.25% and 3.33%
10,CC1(C)CC(n2cnc(-c3ccc(F)cc3)c2-c2ccnc(N)n2)CC(C)(C)N1,1.59%
11,Cn1c(-c2nonc2N)nc2cnccc21,5.11%
12,COc1ccc2ncn(-c3cc(O[C@H](C)c4ccccc4C(F)(F)F)c(C(N)=O)s3)c2c1,0.12%
13,Cc1c2ccc(N(C)c3ccnc(Nc4cccc(S(N)(=O)=O)c4)n3)cc2nn1C,35.5%
14,CNC(=O)c1ncccc1Nc1nc(Nc2cc3c(cc2OC)CCCN3C(=O)CN(C)C)nc2[nH]ccc12,7.55%
15,COC(=O)Nc1nc2cc(Oc3ccc(NC(=O)Nc4ccccc4)cc3)ccc2[nH]1,5.75%
